The results in this text go back to the supplement of paper PMC10849652.

Targets with a hit are over-represented here; the source holds about 7,900 in all. About 0.6% of all pairs of compound and target were hits.

Sequence of UniProt Q5VZI3 (Q5VZI3 whole entry, looked up): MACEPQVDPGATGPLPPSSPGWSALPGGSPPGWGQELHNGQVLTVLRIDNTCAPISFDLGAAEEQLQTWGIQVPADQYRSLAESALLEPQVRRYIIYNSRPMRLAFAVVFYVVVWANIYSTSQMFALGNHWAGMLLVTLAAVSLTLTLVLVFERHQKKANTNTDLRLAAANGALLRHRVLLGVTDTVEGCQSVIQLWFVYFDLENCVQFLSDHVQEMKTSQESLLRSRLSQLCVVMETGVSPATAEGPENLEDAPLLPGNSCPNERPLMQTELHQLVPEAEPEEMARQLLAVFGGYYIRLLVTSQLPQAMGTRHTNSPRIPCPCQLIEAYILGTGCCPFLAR
Sequence of UniProt P61960 (P61960 whole entry, looked up): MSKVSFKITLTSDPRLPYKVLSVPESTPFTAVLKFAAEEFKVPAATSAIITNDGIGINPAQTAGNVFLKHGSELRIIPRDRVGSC
Sequence of UniProt Q9BZM6 (Q9BZM6 whole entry, looked up): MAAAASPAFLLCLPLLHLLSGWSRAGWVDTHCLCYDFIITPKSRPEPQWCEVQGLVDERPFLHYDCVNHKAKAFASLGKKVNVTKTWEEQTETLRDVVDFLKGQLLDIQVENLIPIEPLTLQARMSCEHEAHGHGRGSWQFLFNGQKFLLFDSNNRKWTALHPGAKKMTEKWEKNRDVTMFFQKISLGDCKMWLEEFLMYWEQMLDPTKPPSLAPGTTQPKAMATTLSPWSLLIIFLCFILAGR
Sequence of UniProt P51668 (P51668 whole entry, looked up): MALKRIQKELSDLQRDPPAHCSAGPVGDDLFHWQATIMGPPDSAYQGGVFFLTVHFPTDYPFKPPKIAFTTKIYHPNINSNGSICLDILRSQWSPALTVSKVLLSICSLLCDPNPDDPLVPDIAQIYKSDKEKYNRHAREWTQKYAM
Sequence of UniProt Q9HCN3 (Q9HCN3 whole entry, looked up): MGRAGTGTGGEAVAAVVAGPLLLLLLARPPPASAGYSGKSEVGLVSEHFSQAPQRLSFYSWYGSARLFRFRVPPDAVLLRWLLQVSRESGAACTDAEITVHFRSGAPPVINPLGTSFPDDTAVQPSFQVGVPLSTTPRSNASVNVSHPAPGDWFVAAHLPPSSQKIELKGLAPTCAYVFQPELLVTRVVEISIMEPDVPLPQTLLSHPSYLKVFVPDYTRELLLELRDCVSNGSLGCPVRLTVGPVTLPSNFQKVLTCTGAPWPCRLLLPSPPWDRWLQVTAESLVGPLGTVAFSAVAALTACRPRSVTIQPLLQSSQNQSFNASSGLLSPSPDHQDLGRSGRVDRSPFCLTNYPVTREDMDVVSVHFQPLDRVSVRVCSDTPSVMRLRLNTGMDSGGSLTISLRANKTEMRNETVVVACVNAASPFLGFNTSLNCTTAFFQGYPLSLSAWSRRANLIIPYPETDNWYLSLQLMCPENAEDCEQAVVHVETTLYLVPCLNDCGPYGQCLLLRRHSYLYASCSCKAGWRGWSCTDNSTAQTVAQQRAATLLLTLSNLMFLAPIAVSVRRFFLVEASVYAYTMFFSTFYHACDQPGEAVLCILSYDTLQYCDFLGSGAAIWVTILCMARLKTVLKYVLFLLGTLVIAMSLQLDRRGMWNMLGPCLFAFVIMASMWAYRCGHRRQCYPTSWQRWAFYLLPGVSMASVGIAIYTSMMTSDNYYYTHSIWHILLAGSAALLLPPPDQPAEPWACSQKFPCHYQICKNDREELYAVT
Sequence of UniProt Q8NE00 (Q8NE00 whole entry, looked up): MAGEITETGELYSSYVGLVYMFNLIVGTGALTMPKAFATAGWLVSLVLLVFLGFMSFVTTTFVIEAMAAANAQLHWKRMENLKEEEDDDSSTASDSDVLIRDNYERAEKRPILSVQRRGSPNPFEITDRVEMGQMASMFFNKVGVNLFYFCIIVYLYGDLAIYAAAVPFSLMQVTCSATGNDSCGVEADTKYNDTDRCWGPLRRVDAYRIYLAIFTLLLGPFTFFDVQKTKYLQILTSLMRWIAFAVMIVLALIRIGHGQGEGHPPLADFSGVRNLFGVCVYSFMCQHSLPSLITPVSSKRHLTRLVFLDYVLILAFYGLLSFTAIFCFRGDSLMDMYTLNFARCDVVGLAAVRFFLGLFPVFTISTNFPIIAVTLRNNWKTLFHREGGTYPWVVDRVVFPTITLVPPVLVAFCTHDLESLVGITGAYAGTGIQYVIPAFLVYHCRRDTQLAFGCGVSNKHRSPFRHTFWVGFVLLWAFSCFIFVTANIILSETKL
Sequence of UniProt Q15906 (Q15906 whole entry, looked up): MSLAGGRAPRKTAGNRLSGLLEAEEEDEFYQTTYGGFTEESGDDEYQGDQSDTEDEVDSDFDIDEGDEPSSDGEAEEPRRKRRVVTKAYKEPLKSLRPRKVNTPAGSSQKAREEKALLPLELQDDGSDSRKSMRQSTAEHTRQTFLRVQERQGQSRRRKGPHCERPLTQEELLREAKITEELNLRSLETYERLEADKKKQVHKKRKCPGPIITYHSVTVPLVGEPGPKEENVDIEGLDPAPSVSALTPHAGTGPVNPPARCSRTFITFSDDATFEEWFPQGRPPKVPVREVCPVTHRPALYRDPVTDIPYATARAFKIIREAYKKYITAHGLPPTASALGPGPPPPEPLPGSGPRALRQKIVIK
Sequence of UniProt Q5TAX3 (Q5TAX3 whole entry, looked up): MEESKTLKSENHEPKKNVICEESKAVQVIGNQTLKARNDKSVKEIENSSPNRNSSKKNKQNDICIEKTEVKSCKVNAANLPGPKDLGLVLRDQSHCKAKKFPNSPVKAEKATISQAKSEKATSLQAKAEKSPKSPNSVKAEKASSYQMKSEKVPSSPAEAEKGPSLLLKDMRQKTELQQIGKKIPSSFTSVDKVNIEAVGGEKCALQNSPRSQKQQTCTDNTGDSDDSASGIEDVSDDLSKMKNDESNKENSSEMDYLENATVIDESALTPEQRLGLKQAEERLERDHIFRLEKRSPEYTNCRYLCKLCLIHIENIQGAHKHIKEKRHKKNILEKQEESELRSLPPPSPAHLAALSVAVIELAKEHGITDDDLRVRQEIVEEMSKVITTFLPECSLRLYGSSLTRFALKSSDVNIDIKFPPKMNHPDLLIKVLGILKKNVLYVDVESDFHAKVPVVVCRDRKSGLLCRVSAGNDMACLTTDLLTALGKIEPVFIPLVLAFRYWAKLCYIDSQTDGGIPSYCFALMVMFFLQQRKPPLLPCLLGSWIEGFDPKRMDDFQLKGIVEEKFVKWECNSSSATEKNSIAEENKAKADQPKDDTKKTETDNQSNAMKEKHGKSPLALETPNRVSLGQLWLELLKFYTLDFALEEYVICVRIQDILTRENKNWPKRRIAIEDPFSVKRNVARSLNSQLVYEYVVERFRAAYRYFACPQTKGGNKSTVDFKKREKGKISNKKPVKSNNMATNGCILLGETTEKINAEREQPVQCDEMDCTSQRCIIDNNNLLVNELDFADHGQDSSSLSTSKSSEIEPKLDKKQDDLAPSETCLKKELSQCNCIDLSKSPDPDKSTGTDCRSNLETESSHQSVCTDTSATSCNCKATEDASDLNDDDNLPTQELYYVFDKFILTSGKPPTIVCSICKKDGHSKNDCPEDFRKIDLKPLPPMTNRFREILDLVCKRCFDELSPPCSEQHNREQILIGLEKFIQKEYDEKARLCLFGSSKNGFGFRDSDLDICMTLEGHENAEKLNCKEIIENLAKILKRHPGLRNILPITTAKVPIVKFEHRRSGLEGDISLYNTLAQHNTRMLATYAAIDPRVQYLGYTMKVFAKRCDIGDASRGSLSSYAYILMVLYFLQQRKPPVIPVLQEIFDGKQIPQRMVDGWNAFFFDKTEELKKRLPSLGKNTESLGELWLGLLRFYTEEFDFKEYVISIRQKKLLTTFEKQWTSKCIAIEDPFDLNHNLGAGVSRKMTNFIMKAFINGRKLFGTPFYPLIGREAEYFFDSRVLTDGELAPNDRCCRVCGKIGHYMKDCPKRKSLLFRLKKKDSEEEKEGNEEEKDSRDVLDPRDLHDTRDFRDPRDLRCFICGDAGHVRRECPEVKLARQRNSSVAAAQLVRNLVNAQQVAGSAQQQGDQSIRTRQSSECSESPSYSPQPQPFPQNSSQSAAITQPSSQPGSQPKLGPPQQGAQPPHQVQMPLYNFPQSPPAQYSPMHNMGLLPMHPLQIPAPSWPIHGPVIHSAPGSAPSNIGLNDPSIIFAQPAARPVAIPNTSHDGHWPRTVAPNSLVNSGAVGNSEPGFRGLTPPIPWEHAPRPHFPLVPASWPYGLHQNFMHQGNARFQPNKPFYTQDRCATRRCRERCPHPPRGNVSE
Sequence of UniProt Q8IWA0 (Q8IWA0 whole entry, looked up): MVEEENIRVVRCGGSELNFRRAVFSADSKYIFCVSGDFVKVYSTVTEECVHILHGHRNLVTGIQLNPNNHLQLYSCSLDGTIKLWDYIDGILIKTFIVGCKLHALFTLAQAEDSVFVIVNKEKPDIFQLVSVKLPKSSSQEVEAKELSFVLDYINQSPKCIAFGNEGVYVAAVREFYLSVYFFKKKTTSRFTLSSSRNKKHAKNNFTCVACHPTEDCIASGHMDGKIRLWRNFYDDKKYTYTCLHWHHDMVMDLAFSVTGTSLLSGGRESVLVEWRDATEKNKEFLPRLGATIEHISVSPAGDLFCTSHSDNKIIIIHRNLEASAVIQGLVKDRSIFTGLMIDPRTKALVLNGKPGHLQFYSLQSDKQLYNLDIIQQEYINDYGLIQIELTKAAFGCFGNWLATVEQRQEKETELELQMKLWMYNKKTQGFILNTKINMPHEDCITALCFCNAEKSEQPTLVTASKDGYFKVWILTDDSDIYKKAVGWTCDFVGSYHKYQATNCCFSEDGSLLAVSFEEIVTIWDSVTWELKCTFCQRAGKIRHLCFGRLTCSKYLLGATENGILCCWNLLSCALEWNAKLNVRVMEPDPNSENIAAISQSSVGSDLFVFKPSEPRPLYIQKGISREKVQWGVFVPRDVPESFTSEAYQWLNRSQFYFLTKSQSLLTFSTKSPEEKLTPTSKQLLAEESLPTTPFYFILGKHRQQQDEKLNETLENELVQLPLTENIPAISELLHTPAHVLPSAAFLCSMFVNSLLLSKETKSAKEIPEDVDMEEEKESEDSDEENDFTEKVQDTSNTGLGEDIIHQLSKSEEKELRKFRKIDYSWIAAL

Compound in one experiment: COc1cc(Nc2ncc3c(n2)-c2ccc(Cl)cc2C(c2c(F)cccc2OC)=NC3)ccc1C(=O)O [alisertib]
In words: log2 fold change, soluble protein after heating vs DMSO (PISA); higher = thermal stabilisation; K562 cells, 10 uM, 30 min; active = over 0.2 and 3.5 SD of the protein, either way, in both replicates (recomputed). The method in brief:
(§1)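 K562 cells (2×10^6 cells/mL) were treated with 10 μM compound for 30 min, and aliquots were heated for 3 min over 48°C-58°C. Pooled aliquots were extracted in PBS with 0.5% NP-40 at 4°C, and the supernatant after 21,000xg for 90 min was measured by TMTpro 16plex LC-MS/MS with channel sums equalised. Reported thermal stability, relative to control samples and from duplicates, is a log2 fold change.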
On to TSPAN13 (UniProt O95857), for which the log2 fold change was -0.164 (inactive).

Take TOM1 (UniProt O60784): the log2 fold change is 0.103 (inactive).

For WARS1 (UniProt G3V5U1), the log2 fold change was 0.391 (inactive).

Take U2AF1L5 (UniProt P0DN76): the log2 fold change is -0.517 (inactive).

On to TMEM41A (UniProt Q96HV5), for which the log2 fold change was -0.096 (inactive).

For USP48 (UniProt Q86UV5), the log2 fold change is 0.19 (inactive).

Turning to TRPT1 isoform 4 (UniProt Q86TN4), the log2 fold change was -0.055 (inactive).

As for TMEM104 (UniProt Q8NE00), the log2 fold change was -0.012 (inactive).

Regarding ULBP1 (UniProt Q9BZM6), the log2 fold change was -0.023 (inactive).

In the case of UBAP2L (UniProt F8W726), the log2 fold change is -0.074 (inactive).

In the case of WARS1 (UniProt G3V277), the log2 fold change was 0.04 (inactive).

As for UBE2D1 (UniProt P51668), the log2 fold change was 0.094 (inactive).

Consider WDR75 (UniProt Q8IWA0), for which the log2 fold change is -0.054 (inactive).

Take VPS72 isoform 2 (UniProt Q15906): the log2 fold change is -0.066 (inactive).

Turning to TMEM268 isoform 3 (UniProt Q5VZI3), the log2 fold change was 0.014 (inactive).

Regarding VDAC1 (UniProt C9JI87), the log2 fold change is -0.119 (inactive).

Regarding TVP23C (UniProt Q96ET8), the log2 fold change is 0.007 (inactive).

On to TRIQK (UniProt Q629K1), for which the log2 fold change was -0.142 (inactive).

VWA3B isoform 6 (UniProt Q502W6): the log2 fold change was -0.081 (inactive).

WDR46, A0A0G2JJL1: the log2 fold change is -0.167 (inactive).

For XIAP (UniProt P98170), the log2 fold change was 0.089 (inactive).

Consider XAB2 (UniProt Q9HCS7), for which the log2 fold change was -0.12 (inactive).

On to UFM1 isoform 2 (UniProt P61960), for which the log2 fold change is -0.067 (inactive).

Regarding TMEM8A (UniProt Q9HCN3), the log2 fold change was -0.153 (inactive).

As for TUT4 (UniProt Q5TAX3), the log2 fold change is -0.02 (inactive).

TRIM23 (UniProt P36406): the log2 fold change is -0.078 (inactive).

Compound in the next experiment: COc1cc2nc(-c3cc(F)ccc3O)nc(N[C@@H]3CNC[C@H]3C(C)(C)O)c2cc1OC
The description is as above. The method in brief:
as §1
With TSPAN13 (UniProt O95857), the log2 fold change was -0.013 (inactive).

Take TMEM41A (UniProt Q96HV5): the log2 fold change is 0.088 (inactive).

As for TMEM104 (UniProt Q8NE00), the log2 fold change is 0.016 (inactive).

Consider UBXN8 (UniProt O00124), for which the log2 fold change was -0.035 (inactive).

As for ULBP1 (UniProt Q9BZM6), the log2 fold change is 0.164 (inactive).

As for TMEM219 (UniProt Q86XT9), the log2 fold change was -0.011 (inactive).

For UBAP2L (UniProt F8W726), the log2 fold change is -0.069 (inactive).

Take UBE2D1 (UniProt P51668): the log2 fold change was 0.137 (inactive).

For WDR75 (UniProt Q8IWA0), the log2 fold change was -0.04 (inactive).

On to VPS72 isoform 2 (UniProt Q15906), for which the log2 fold change was -0.047 (inactive).

Take TMEM268 isoform 3 (UniProt Q5VZI3): the log2 fold change is -0.25 (inactive).

VDAC1 (UniProt C9JI87): the log2 fold change is 0.161 (inactive).

As for TVP23C (UniProt Q96ET8), the log2 fold change was -0.024 (inactive).

With VWA3B isoform 6 (UniProt Q502W6), the log2 fold change is -0.272 (inactive).

For the target WDR46, A0A0G2JJL1, the log2 fold change was -0.134 (inactive).

Take UTP20 (UniProt O75691): the log2 fold change is -0.087 (inactive).

As for XIAP (UniProt P98170), the log2 fold change is 0.085 (inactive).

Regarding TXNRD1 isoform 7 (UniProt Q16881), the log2 fold change was 0.242 (inactive).

As for UFM1 isoform 2 (UniProt P61960), the log2 fold change is -0.085 (inactive).

As to TMEM8A (UniProt Q9HCN3), the log2 fold change is -0.008 (inactive).

Regarding TUT4 (UniProt Q5TAX3), the log2 fold change was 0.158 (inactive).

For UBE2J2 isoform 3 (UniProt Q8N2K1), the log2 fold change was 0.134 (inactive).

In the case of TUBA4A (UniProt C9JJQ8), the log2 fold change was 0.052 (inactive).
